Test results published in PubChem BioAssay (NCATS).
Records with an inconclusive call do not appear. The source made the active and inactive calls. The call rests on the fitted dose curve; in most records, active means well fitted inhibition curve with a large enough effect; inconclusive means small, poorly fitted or top-dose-only effect; inactive means flat fitted curve, though single readings scatter.

biological target: Tyrosyl-DNA phosphodiesterase 1 (Homo sapiens) (UniProt Q9NUW8); experiment: Confirmation Assay for Inhibitors of Tyrosyl-DNA Phosphodiesterase (TDP1) (AID 489007); conditions: recombinant human TDP1 enzymatic activity, dose-response; further: nearly all actives have a fitted effect of over 40% in size
Sequence (Q9NUW8 whole entry, looked up): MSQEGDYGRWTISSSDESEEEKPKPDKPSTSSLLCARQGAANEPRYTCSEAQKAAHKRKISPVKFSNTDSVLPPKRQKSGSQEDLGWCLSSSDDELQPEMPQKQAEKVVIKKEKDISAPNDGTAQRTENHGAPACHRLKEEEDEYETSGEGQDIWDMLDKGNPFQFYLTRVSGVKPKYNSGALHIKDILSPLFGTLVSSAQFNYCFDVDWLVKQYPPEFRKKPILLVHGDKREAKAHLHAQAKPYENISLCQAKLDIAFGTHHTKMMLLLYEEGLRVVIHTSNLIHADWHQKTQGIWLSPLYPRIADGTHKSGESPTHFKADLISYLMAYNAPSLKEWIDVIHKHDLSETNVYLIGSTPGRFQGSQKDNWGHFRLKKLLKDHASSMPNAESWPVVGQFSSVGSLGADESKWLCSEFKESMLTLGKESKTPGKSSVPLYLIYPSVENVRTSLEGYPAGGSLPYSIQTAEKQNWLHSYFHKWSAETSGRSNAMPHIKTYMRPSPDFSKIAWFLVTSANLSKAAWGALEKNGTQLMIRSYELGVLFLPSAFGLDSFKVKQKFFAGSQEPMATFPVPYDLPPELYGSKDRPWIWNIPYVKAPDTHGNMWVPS
Method in brief: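 Recombinant human Tdp1 (1 nM final), expressed in E. coli, preincubated 15 min with compound. Then 15 nM 5'-biotin/3'-phosphotyrosine-FITC DNA substrate added for 5 min at room temperature. AlphaScreen beads (10 ug/ml) added for 10 min; cleavage gives signal loss.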
Potency means the concentration at half of the fitted maximal effect.

Potency, active:
CCn1c(SCc2nc3sc(C(=O)O)c(C)c3c(=O)[nH]2)nc2ccccc21 3.16 µM
O=C(O)c1ccc2ncsc2c1 39.8 µM
CCCCC(=O)Nc1ccc(C(=O)NNC(=O)CCc2ccccc2)cc1 100 µM
O=C(Nc1cc2c(oc1=O)CCCC2=O)c1ccc(Cl)cc1 31.6 µM
COc1ccc2cc(C(=O)Nc3ccccc3)sc(=O)c2c1OC 56.2 µM
CCOc1ccc(N=Cc2c(C)[nH]n(-c3nc4ccccc4[nH]3)c2=O)cc1 31.6 µM
Cc1ccc(S(=O)(=O)N(CC(=O)O)Cc2ccco2)cc1 20 µM
O=C(O)C1C2C=CC(C2)C1C(=O)NCc1cccs1 (stereo not given) 31.6 µM
COc1ccc(-n2c(NC(=O)c3ccc(Br)o3)c(C#N)c3nc4ccccc4nc32)cc1 100 µM
CCc1nnc(NC(=O)c2sc3nc4c(cc3c2N)CCCCCC4)s1 112 µM
O=C(CSc1nc(NS(=O)(=O)c2ccccc2)cc(=O)[nH]1)Nc1ccc(Cl)cc1 22.4 µM
Cc1nc(S/C(=C\c2ccc(-c3ccc(C(=O)O)c(Cl)c3)o2)C(=O)O)n[nH]1 3.55 µM
O=C(O)CCC(=O)N(Cc1cccs1)Cc1cccs1 112 µM
CC(=O)c1ccc(S(=O)(=O)N2Cc3ccccc3CC2C(=O)O)cc1 (stereo not given) 15.8 µM
COc1ccc2nc(N3CCCCC3)c(C#N)cc2c1 31.6 µM
COc1ccc(/C=N/N=C2/NC(=O)C(CC(=O)O)S2)cc1OCc1ccc(Cl)cc1Cl (stereo not given) 39.8 µM
O=C1CCCC(O)=C1N=Nc1ccc(C(=O)O)cc1 1.41 µM
Oc1ccc(/C=N/N2CCOCC2)c(O)c1O 100 µM
Cc1ccc(CNC(=O)CCS(=O)(=O)c2ccc(Br)cc2)cc1 12.6 µM
Cc1ccc(S(=O)(=O)N2CCCN(c3nc4cc(C)ccc4cc3C#N)CC2)cc1 39.8 µM
C=CCc1cccc2cc(C(=O)Nc3ccc(S(=O)(=O)Nc4nnc(CC)s4)cc3)c(=O)oc12 15.8 µM
Cc1ccc(NC(=O)CN2C(=O)S/C(=C\c3ccc(-c4cccc(C(=O)O)c4C)o3)C2=O)cc1 11.2 µM
Cc1ccnc(NS(=O)(=O)c2ccc(NC(=O)C3C4C=CC(C4)C3C(=O)O)cc2)n1 (stereo not given) 35.5 µM
NC(=O)COC(=O)c1ccc(S(=O)(=O)NCc2ccco2)cc1 126 µM
O=C(O)c1cccc(-n2cccc2/C=C2/NC(=O)N(c3ccc(Cl)cc3)C2=O)c1 1.62 µM
COc1ccccc1C1CN(c2ccccc2)N=C1c1cccs1 (stereo not given) 25.1 µM
O=C(COc1ccc2oc(-c3ccccc3)cc(=O)c2c1)NCc1ccco1 44.7 µM
COc1ccc(CCN2C(=O)C3C4CC(C5C(C(N)=O)=NOC45)C3C2=O)cc1OC (stereo not given) 112 µM
O=C(NC1CC1)c1cc(-c2ccco2)nc2ccccc12 3.55 µM
O=C1CN(C(=O)/C=C/c2ccco2)c2ccccc2N1 44.7 µM
Nc1ccc(N)c(C(=O)O)c1 0.199 µM
CN(C)/C=C/C=C1C(=O)CCCC1=O 89.1 µM
Fc1ccc(C2CC(c3cccs3)=NN2c2ccccc2)cc1 (stereo not given) 15.8 µM
Cc1c(C(=O)O)sc2nc3n(c(=O)c12)CCC3 6.31 µM
O=C(CSc1nnc(SCc2ccc(Cl)cc2)s1)N/N=C/c1c[nH]c2ccccc12 5.01 µM
Cc1cccc(N2CCN(S(=O)(=O)c3ccc4[nH]c(=O)c(=O)[nH]c4c3)CC2C)c1 (stereo not given) 39.8 µM
Cc1ccc(CN2C(=O)N/C(=C/c3ccc(-c4ccc(C(=O)O)cc4)o3)C2=O)cc1 12.6 µM
Cc1cc(N2C(=O)C3C4C=CC(C4)C3C2=O)ccc1NC(=O)c1cccs1 (stereo not given) 70.8 µM
COc1ccc(CCNC(=O)c2ccc3nc(-c4ccco4)c(-c4ccco4)nc3c2)cc1OC 10 µM
O=C(O)c1ccc(/C=C/c2nc3sc4c(c3c(=O)[nH]2)CCC4)cc1 112 µM
